Screening results from PubChem.
In the library only some 1.8% were active in any assay of this set; here they are far more common.
KCNH2 3.1 inh – blocks the human KCNH2 3.1 channel isoform; 340,000 compounds, 0.95% hits; activity change, % (tested at about 1.8 µM); U2OS KCNH2 3.1, thallium flux FluxOr; hits give low values; AID 720553;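 active means maximum activity change below -70%; inconclusive means maximum activity change from -70% to -50%; inactive means maximum activity change above -50%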;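 further: thallium influx rate constant from kinetic fluorescence after stimulation buffer; on the % scale 0 is the no-effect control and ±100 the full control effect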
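Steps: virus added to U2OS suspension (4 h, RT, dark); medium with 10% FBS added, cells plated, 37 C overnight; FluxOr/Red40 loading buffer 45 min RT; stimulation buffer, 2 min kinetic read; rate constant normalized.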
AT treatment – candidate therapy for ataxia-telangiectasia | F2112 A-T fibroblasts, KAP-1 phosphorylation AlphaLISA; neocarzinostatin DNA damage 30 min before lysis | Potency, µM (highest dose often 57.5 µM), without a hit: at the top dose activation, actives largely listed as activators | 320,000 compounds, 0.19% hits | AID 485349; further: potency means the concentration at half of the fitted maximal effect; % of control where 0% means no effect; nearly all actives have a fitted effect of over 45% in size
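ATM-like activity read as KAP-1 phosphorylation via AlphaLISA donor/acceptor antibody pairs after lysis and 6 hr at 25C. Cells were ATM-null patient fibroblasts (F2112, hTERT), dosed 60 min, then exposed to the DSB inducer NCS for 30 min.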
ALOX12 inh – blocks human arachidonate 12S-lipoxygenase. purified 12hLO, xylenol orange hydroperoxide absorbance. Potency, µM (top dose mostly 108 µM), inactives show at the top dose activity change, negative = inhibition, actives largely listed as inhibitors. 580,000 compounds, 1.1% hits. AID 1671190; further: potency means the concentration at half of the fitted maximal effect; on the % scale 0 is the no-effect control and ±100 the full control effect
Target sequence (P18054 whole entry, looked up): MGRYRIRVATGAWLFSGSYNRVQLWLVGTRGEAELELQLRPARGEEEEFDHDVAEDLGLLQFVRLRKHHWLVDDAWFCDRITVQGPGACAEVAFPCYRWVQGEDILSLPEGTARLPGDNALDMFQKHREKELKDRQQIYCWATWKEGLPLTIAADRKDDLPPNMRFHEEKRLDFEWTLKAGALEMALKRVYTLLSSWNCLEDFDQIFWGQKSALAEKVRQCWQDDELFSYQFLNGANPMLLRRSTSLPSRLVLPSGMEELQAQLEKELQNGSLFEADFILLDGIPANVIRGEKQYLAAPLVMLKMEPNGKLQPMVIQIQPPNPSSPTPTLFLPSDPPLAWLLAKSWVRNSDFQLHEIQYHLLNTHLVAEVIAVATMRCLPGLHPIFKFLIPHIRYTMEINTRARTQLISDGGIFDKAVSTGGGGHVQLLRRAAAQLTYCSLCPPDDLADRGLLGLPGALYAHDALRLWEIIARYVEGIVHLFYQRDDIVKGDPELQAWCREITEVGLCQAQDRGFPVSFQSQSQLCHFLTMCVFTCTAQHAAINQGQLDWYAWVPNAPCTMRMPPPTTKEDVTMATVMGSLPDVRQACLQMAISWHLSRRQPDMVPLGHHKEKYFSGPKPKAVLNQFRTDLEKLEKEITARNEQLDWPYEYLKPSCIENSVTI
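Hydroperoxide product was detected by ferrous iron/xylenol orange as the 573 to 405 nm absorbance ratio. Arachidonic acid at 40 uM (final) was turned over for 30 min at room temperature by 150 nM human 12hLO, pH 7.0 Hepes buffer, after 15 min compound preincubation.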
KCNH2 WT inh – inhibitors of human wildtype KCNH2 potassium channel. U2OS, BacMam KCNH2, thallium flux FluxOr; hits give low values. 340,000 compounds, 0.37% hits. activity change, % at 1.84 µM. Q12809;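 active means maximum activity change below -70%; inconclusive means maximum activity change between -70% and -50%; inactive means maximum activity change above -50%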; further: on the % scale 0 is the no-effect control and ±100 the full control effect
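U2OS cells transduced with wild-type KCNH2 virus are loaded with FluxOr dye for 45 min, and thallium flux is measured in kinetic reads before and after stimulation buffer. Rate constants are normalized to DMSO controls.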
Starred values were filed as active, the others as inactive; i = inactive; u = inconclusive; x = not tested or not shown; ! = not active in a repeat; [ ] = remark or other dose. Unless noted, the call rests on the fitted dose curve; in most records, active means well fitted curve in the direction sought with a large enough effect; inconclusive means small, poorly fitted or top-dose-only effect, or another doubt; inactive means no such curve, though single readings can be large; an effect the other way counts as inactive or inconclusive.

SMILES	KCNH2 3.1 inh	AT treatment	ALOX12 inh	KCNH2 WT inh
CSc1ccc(-c2noc(Cn3cnc4c(oc5ccccc54)c3=O)n2)cc1	x	x	-57%	x
O=C(CSc1nc2ccccc2n1CCc1ccccc1)N1CCOCC1	x	3%	-10%	2
CCOc1ccc(CCN2C(=S)N([C@@H](Cc3ccc(O)cc3)CN3CCCC3CN3C(=S)NC[C@@H]3Cc3ccc(O)cc3)C[C@@H]2CC(C)C)cc1 (stereo partly specified)	-28	x	u	-80*
N#CC1(NC(=O)CNc2cc(F)cc(F)c2)CCCC1	x	x	-13%	x
Cc1ccc(CN(C)C2CCc3ccccc32)cc1 (stereo unspecified)	x	x	6%[176 µM]	x
O=S(=O)(NCC(c1cccnc1)N1CCOCC1)c1cccs1 (stereo unspecified)	4	-3%	-12%	-3
COc1ccc(C2CC(=O)Nc3c2c(=O)nc(SC)n3C)c(OC)c1 (stereo unspecified)	x	x	2%	x
CCOc1ccc2nc(NC(=O)CSc3nc4ccccc4c(=O)n3Cc3ccco3)sc2c1	-97*	5%	0%	u
Cn1c(C23CC4CC(CC(C4)C2)C3)n[nH]c1=S	4	2%	u	-7
O=C(CN(Cc1ccccc1)S(=O)(=O)c1ccccc1)NC1CC1	-1	-4%	1%	-159*
S=C(Nc1cccc2ccccc12)Nc1cccc2ccccc12	24	x	-23%	0
Cc1ccc(C(=O)N/C(=C\c2ccccc2)C(=O)NCCCn2ccnc2)cc1	-105*	5%[11.5 µM]	-1%	-125*
Cc1cccc(N2CCN(C(=S)Nc3ccc4nc(N5CCOCC5)cc(C)c4c3)CC2C)c1 (stereo unspecified)	-76*	-4%	-1%	-15
CCC(c1nc2ccccc2[nH]1)n1c(=O)c(-c2ccccc2)nc2ccccc21 (stereo unspecified)	x	x	-39%	x
Cc1cccc2c1-c1sc(C(=O)Nc3ccccc3N3CCN(C)CC3)cc1CO2	-71*	-15%	-12%	-17
CC1CCCCN1S(=O)(=O)c1ccc(N(C(=O)c2cnccn2)C(C(=O)NC2CCCCC2)c2cccs2)cc1 (stereo unspecified)	7	-3%	-23%	-71*
CN1CCN(CC#CCC(O)(c2ccccc2)c2ccccc2)CC1	7	40µM*	-12%	-3
Cc1ccc(NC(=O)CCN2CCN(C/C=C/c3ccccc3)CC2)cc1	-86*	-5%	u	-96*
NNc1cccc2ncccc12	x	x	3.5µM*	x
Cc1cc(C)nc(SCC(=O)c2ccc(C)c(C)c2)n1	1	16%	15%	-3
CCc1ccc(C(=O)N2CCN(C(=O)C3(C)CC3(Cl)Cl)CC2)cc1 (stereo unspecified)	x	x	-2%	x
O=c1c2ccccc2ncn1Cc1ccc(Cl)cc1	-98*	-2%	x	2
COc1cccc(Nc2nc(-c3ccc(CNC(C)=O)cc3)cs2)c1	x	x	16µM*	x
COc1cc(SC)ccc1C(=O)Nc1ccc(C)cc1C	-82*	4%	-23%	-4
Cc1ccc(-n2cc(CN3CCC(O)(c4ccccn4)CC3)c(-c3ccc(F)cc3)n2)cc1	-73*	-3%	1%	u
SMILES	KCNH2 3.1 inh	AT treatment	ALOX12 inh	KCNH2 WT inh
COc1ccc2[nH]c(CN3CCC(CCC(=O)NCc4ccc(F)cc4)CC3)c(C)c2c1	x	x	-25%	x
C[C@@H]1CN([C@@H](C)CO)S(=O)(=O)c2ccc(C#CC3CCCCC3)cc2O[C@@H]1CN(C)Cc1cccnc1	-6	x	14µM*	5
O=C(Nc1ccccc1)c1c2c(nc3ccccc13)CCC2	x	x	35µM*	x
Cc1cc(C)n(CC2(Cn3cc(C4CCCNC4)nn3)CC2)n1 (stereo unspecified)	x	x	14µM*	x
CN1CCN(c2ccc(C(=O)c3ccc(Br)cc3)cc2[N+](=O)[O-])CC1	-81*	3%	-12%	-20
CN(CCO)c1ccc(C=NNc2ccc([N+](=O)[O-])cc2S(=O)(=O)Nc2ccccc2C(=O)O)cc1	3	-7%	40µM*	5
Cn1c2ccccc2c2ccc3c(c21)C(=O)C=CC3=O	3	x	u	52
CCN(CC)c1ccc2cc(S(=O)(=O)c3ccc(Cl)cc3)c(=O)oc2c1	8	25µM*	3%	-19
COc1ccc(CCC(=O)N2CCCC(Cc3noc(-c4ccccc4)n3)C2)cc1 (stereo unspecified)	x	x	18%	x
COc1ccccc1/C=C/C(=O)NC(=S)NCC1CCCO1 (stereo unspecified)	3	6%	40µM*	6
CCn1c(C)c(C(C)=O)c(N2CCN(c3cccc(Cl)c3)CC2)nc1=S	7	-1%	u	-8
S=C(NCCc1ccccc1)Nc1ccc(Br)cc1	-9	4%	35µM*	1
